# Screening results from PubChem.
# Rows were chosen to be rich in hits. Some 1.3% of all compounds tested hit in one or more screens of this group.
# NR5A2 inv ag – NR5A2 inverse agonism in reporter assay; HEK293T StAR-luciferase reporter, LRH-1 transfected, 24 h; inhibition, % at 3.6 µM; 0.13% of 360,000 active; AID 602396;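 active = inhibition above the mean inhibition of all tested compounds plus 3 SD, cut at about 73% in these data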
# NCOA3 inh – inhibitors of human steroid receptor coactivator 3 (SRC3). AID 588352. HEK293 GAL4-SRC3 luciferase reporter, luminescence. Q9Y6Q9. inhibition, % at 3.6 µM. 0.17% of 360,000 active;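 active = inhibition above a per-campaign cutoff, the mean of all compounds plus 3 SD, cut at about 60% in these data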;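 note: higher means less SRC3-driven luciferase light from the GAL4 reporter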
# COUP-TFII inh – blocks human COUP-TFII nuclear receptor; HEK293T NGFI-A luciferase reporter, luminescence; 0.7% of 370,000 active; inhibition, % at 8.6 µM; AID 686940;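 active = inhibition above a per-plate cutoff, mean inhibition of test wells between control levels plus 3 SD, cut at about 38% in these data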;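 note: cells cotransfected with COUP-TFII expression vector driving the NGFI-A reporter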
# NCOA2 inhibitor – human SRC2 (NCOA2) inhibition; Q15596; HEK293 GAL4-SRC2 luciferase reporter, luminescence; inhibition, % at 9 µM; 0.17% of 370,000 active; AID 651957;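 active = inhibition above the mean inhibition of all tested compounds plus 3 SD, set per campaign, cut at about 52% in these data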
# Target sequence (Q15596 whole entry, looked up, the tested form may be a part): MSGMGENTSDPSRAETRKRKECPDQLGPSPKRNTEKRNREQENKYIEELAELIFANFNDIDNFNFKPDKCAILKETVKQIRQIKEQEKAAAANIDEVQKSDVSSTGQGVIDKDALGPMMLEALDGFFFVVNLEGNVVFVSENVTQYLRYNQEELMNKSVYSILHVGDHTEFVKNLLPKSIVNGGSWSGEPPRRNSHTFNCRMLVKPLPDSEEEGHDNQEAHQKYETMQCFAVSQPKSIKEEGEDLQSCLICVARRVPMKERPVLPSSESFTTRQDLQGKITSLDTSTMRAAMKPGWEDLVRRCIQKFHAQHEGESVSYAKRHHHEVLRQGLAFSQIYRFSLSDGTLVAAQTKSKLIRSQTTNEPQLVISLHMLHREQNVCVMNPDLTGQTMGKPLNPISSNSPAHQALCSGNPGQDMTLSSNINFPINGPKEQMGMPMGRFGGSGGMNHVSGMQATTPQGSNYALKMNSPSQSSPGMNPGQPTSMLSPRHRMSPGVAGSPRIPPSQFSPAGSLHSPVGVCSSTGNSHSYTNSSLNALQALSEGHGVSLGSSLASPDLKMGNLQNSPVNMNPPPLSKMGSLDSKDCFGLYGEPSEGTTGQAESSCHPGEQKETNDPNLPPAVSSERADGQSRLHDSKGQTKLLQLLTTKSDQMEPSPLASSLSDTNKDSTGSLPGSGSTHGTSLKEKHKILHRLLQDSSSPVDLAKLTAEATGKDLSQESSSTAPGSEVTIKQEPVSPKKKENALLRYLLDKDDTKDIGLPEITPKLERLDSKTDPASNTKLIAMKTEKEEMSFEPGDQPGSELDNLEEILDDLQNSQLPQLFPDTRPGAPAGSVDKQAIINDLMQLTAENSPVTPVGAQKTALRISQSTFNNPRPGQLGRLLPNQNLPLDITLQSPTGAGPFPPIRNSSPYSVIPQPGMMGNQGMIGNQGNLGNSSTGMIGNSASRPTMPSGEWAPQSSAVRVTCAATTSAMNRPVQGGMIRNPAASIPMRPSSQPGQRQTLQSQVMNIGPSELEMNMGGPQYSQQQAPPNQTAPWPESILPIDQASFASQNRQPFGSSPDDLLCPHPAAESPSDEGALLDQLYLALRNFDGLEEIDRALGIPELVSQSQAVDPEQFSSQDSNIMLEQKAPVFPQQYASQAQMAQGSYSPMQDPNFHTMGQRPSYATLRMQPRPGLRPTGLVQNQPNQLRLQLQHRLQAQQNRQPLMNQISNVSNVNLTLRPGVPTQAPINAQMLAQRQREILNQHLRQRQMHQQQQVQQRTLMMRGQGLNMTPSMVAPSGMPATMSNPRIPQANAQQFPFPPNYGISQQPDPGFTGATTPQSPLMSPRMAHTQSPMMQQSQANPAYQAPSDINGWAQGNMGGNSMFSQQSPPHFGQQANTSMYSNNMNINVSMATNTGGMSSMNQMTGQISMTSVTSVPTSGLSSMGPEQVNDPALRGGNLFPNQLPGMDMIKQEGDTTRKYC
# SRC1 inh – inhibitors of human steroid receptor coactivator 1 (SRC1); Q15788; AID 588354; 0.12% of 360,000 active; inhibition, % at 3.6 µM; HEK293 GAL4-SRC1 luciferase reporter, luminescence;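 active = inhibition above the campaign mean plus 3 SD, with each screening campaign given its own cutoff, cut at about 60% in these data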
# Gli-Sufu antag – Gli-Sufu pathway antagonism; Sufu-KO-LIGHT fibroblasts, Gli luciferase reporter luminescence; inhibition, % at 5 µM; 0.74% of 340,000 active; AID 588413;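 active = inhibition above about 55%, limit read from the data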
# VP16 Luc counter – VP16 inhibition counter-screen for COUP-TFII; shares compounds with COUP-TFII inh; HEK293 Gal4-VP16 luciferase reporter, luminescence; inhibition, % at 8.5 µM; 25% of 2,500 active; AID 687007; in the data active = inhibition above about 13%
# COUP-TFII conf – confirmation of human COUP-TFII (NR2F2) inhibitors. shares compounds with COUP-TFII inh. HEK293 NGFI-A luciferase reporter, luminescence. inhibition, % at 8.5 µM. 45% of 2,500 active;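 active = mean inhibition over three repeats above a set limit taken from the earlier primary screen, cut at about 38% in these data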
# Numbers stand for hits; . = inactive; / = no result given.
SMILES,NR5A2 inv ag,NCOA3 inh,COUP-TFII inh,NCOA2 inhibitor,SRC1 inh,Gli-Sufu antag,VP16 Luc counter,COUP-TFII conf
CN(C)S(=O)(=O)c1ccc(C(=O)Nc2nc(-c3cccs3)cs2)cc1,.,.,53.6,.,.,.,.,.
Cc1ccc(S(=O)(=O)NCc2ccc(C(=O)N3CCN(Cc4ccccc4)CC3)cc2)cc1,.,.,48,.,.,.,.,.
CC(C)CN1C(=O)C[C@@]2(C(=O)N(C)c3ccc(NS(=O)(=O)C4CCCCC4)cc32)C1c1ccccc1 (some centres undefined),/,/,.,.,/,/,/,/
CC(=O)N1CCc2cc(S(=O)(=O)NC3CCN(C(=O)OCc4ccccc4)CC3)ccc21,/,/,61,.,/,/,.,.
O=C(CSc1ccccc1)NC1CCCCN(Cc2ccc(Cl)cc2)C1=O (centres undefined),/,/,.,.,/,/,/,/
Cc1ccc(NC(=O)CSc2nn(-c3ccccc3)c(=S)s2)cc1S(=O)(=O)N(C)C,.,.,68.1,.,.,.,.,63.1
O=C(Nc1cccc(S(=O)(=O)c2cccc(NC(=O)c3ccco3)c2)c1)c1ccco1,.,.,70.2,.,.,.,.,.
O=C(CSc1nn(-c2ccccc2)c(=S)s1)Nn1cnnc1,.,.,.,.,.,.,/,/
CCc1ccc(-c2cn3nc(C)c(C)nc3n2)cc1,.,.,47,59,.,.,.,.
COc1cccc(NC(=O)n2ccc3ccc(-c4ccc5ccn(C(=O)Nc6cccc(OC)c6)c5c4)cc32)c1,/,/,.,.,/,/,/,/
CCN(C(=O)CN1CCN(c2nc(-c3ccccc3)cs2)CC1)c1ccccc1C,/,/,.,.,/,/,/,/
CN(CCCOC(=O)c1occ2ccccc12)C1CN(Cc2cn(Cc3ccccc3Cl)nn2)S(=O)(=O)C1 (centres undefined),/,/,.,.,/,/,/,/
O=C(Nc1ccc(F)cc1)OC1CC2CC1[C@H]1CCCCN1C2 (some centres undefined),/,/,.,.,/,/,/,/
Cc1ccc(-n2c(-c3ccccc3)c[n+]3c2CCc2ccccc2-3)c(C)c1,.,71,64,.,.,87,17,57
O=C(COc1ccc(C(=O)c2ccccc2)cc1)Nc1cccnc1,.,.,65.5,.,.,.,.,60.2
O=C(COC(=O)c1cc(S(=O)(=O)N2CCOCC2)ccc1F)NCc1ccc2c(c1)OCO2,.,.,47.0,.,.,.,.,.
Cc1sc2cc3c(c(C(=O)c4ccccc4)[n+]2c1C)-c1cccc2cccc-3c12,/,/,60.1,.,/,69.8,22.1,55.0
O=C(Nc1ccccn1)c1ccc(Cl)c(S(=O)(=O)N2CCc3ccccc32)c1,.,.,45,.,.,.,.,.
C=CCN=C(NC#N)SCC(=O)NC(C)(C)C,.,.,.,.,.,.,/,/
CSc1nc2nc3c(cc2c(=O)n1-c1ccccc1C)CCCC3,.,.,42,.,.,.,.,.
CCN(CC)c1ccc(C(=C2C=CC(=[N+](CC)CC)C=C2)c2ccccc2)cc1,94.9,61.8,105.2,94.3,.,92.3,98.2,112.7
Cc1ccc(S(=O)(=O)Nc2ccc(NC(=O)Nc3cccc(C(F)(F)F)c3)cc2)cc1,.,.,.,.,.,.,/,/
CC(C)(C)c1ccc(Oc2ccc(NC(=O)c3ccccc3C(=O)O)cn2)cc1,.,.,80,85,.,.,47,.
S=C(NCC1CCCO1)N1CCN(c2cccc(Cl)c2)CC1 (centres undefined),.,.,.,.,.,.,/,/
COc1ccc(-c2cccc(-c3cc(=O)oc4cc(OC)cc(OC)c34)c2)cc1,.,.,.,.,.,.,/,/
SMILES,NR5A2 inv ag,NCOA3 inh,COUP-TFII inh,NCOA2 inhibitor,SRC1 inh,Gli-Sufu antag,VP16 Luc counter,COUP-TFII conf
CC(C)c1[nH]nc2c1C(c1cccc(C(F)(F)F)c1)NC2=O (centres undefined),/,/,.,.,/,/,/,/
CCn1c2ccccc2c2cc(C=NNC(=O)c3cc(-c4ccc(OC)cc4)n[nH]3)ccc21,/,/,.,.,/,/,/,/
COc1cc2c(c(OC)c1)C(=O)O[C@H](C)C[C@@H]1O[C@H]1CCCCC(=O)C2,/,/,.,.,/,/,/,/
O=C(Cn1nnc(-c2ccc(N3CCOCC3)cc2)n1)c1ccccc1,/,/,.,.,/,/,/,/
S=C(NCc1ccccn1)Nc1cccc(Cl)c1,.,.,.,.,.,.,/,/
O=C(Nc1nc2cc3c(cc2s1)OCCO3)c1cccs1,.,.,42,.,.,.,.,.
Cc1noc(C)c1COC(=O)c1cccc(S(=O)(=O)N2CCCCCC2)c1,.,.,60,.,.,.,.,.
CC(COc1ccc(Br)cc1)CN1CCC(C(O)(c2ccccc2)c2ccccc2)CC1 (centres undefined),/,/,.,.,/,/,/,/
O=C(NN=Cc1ccc(O)cc1)c1cc(-c2ccc(Cl)cc2)n[nH]1,/,/,.,.,/,/,/,/
COc1cc(SC)ccc1C(=O)Nc1ccc(Br)cn1,.,.,.,.,.,.,/,/
COc1cc(NC(=O)c2ccccc2)c(C)cc1NC(=O)CSc1nnc(COc2ccccc2)n1Cc1ccco1,/,/,.,.,/,/,/,/
COc1ccc(N2CCN(C(=O)Oc3ccc([N+](=O)[O-])cc3)CC2)cc1,.,/,.,.,/,/,/,/
COc1ccc(-c2csc(NC(=O)C3=NN(c4ccccc4)C(=O)CC3)n2)cc1,.,.,49.4,.,.,.,.,.
Nc1ccn([C@@H]2O[C@H](CO)[C@@H](O)[C@@H]2O)c(=O)n1,.,.,.,.,.,.,/,/
CCCOc1ccc(CSc2nc3ccccc3[nH]2)cc1,.,.,38,.,.,.,.,.
NC(=O)c1ccsc1NC(=O)COC(=O)Cc1cccc2ccccc12,.,.,52.9,.,.,.,.,38.6
Cc1ccc(S(=O)(=O)NCC(=O)N2CCN(c3ccccn3)CC2)s1,/,/,.,.,/,/,/,/
CC(=O)c1ccc(N2CCN(C(=S)Nc3ccc(Oc4ccccc4)cc3)CC2)cc1,.,.,69,.,.,.,.,56
Cc1cc(C)cc(OCC(O)CN2CCC(CN3C(=O)c4cccc5cccc(c45)C3=O)CC2)c1 (centres undefined),.,.,72.9,.,.,.,.,39.9
Cc1cc(C(=O)CSc2nnc(-c3cccc(F)c3)n2N)c(C)n1Cc1ccc2c(c1)OCO2,.,.,44,.,.,.,.,.
O=C(CSc1nnc(-c2cnccn2)n1-c1ccccc1)c1ccc(F)cc1,/,/,.,.,/,/,/,/
CCN(CC(=O)Nc1ccc(NC(C)=O)cc1)C(=O)c1ccc(COc2ccc(C(C)(C)C)cc2)cc1,.,.,51,.,.,.,.,38
